{
  "source": "PubChem BioAssay (NCATS)",
  "key": {"[1]": {"biological_target": "Estrogen receptor (Homo sapiens) (UniProt P03372)", "sequence (P03372 whole entry, looked up)": "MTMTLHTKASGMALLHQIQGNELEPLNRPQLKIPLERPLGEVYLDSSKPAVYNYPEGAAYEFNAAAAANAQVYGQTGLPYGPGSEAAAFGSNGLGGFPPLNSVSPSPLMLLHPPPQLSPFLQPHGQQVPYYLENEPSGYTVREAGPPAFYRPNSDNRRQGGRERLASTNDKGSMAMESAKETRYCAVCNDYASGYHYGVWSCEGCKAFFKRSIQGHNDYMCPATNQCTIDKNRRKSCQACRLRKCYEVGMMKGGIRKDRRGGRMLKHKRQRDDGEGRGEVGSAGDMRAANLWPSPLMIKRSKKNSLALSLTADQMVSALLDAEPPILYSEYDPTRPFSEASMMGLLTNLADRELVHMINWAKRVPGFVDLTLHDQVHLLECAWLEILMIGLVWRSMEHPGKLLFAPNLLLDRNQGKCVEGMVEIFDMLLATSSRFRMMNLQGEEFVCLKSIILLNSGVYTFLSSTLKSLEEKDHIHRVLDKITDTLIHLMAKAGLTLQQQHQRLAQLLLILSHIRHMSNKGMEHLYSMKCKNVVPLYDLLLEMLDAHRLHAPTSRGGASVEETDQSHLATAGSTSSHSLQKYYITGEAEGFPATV", "assay": "qHTS assay for small molecule agonists of estrogen receptor alpha signaling (AID 588514);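 note: 0% = vehicle only and 100% = reference agonist; nearly all actives have a fitted effect of over 70% in size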", "method_in_brief": "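ER-alpha-UAS-bla GripTite HEK 293 cells in medium with 2% charcoal/dextran-treated FBS were treated with compound titrations at 37 C for 18 hrs; beta-lactamase reporter read by CCF4 fluorescence after 2 hrs at RT.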"}, "[2]": {"biological_target": "Bile acid receptor (Homo sapiens) (UniProt Q96RI1)", "sequence (Q96RI1 whole entry, looked up)": "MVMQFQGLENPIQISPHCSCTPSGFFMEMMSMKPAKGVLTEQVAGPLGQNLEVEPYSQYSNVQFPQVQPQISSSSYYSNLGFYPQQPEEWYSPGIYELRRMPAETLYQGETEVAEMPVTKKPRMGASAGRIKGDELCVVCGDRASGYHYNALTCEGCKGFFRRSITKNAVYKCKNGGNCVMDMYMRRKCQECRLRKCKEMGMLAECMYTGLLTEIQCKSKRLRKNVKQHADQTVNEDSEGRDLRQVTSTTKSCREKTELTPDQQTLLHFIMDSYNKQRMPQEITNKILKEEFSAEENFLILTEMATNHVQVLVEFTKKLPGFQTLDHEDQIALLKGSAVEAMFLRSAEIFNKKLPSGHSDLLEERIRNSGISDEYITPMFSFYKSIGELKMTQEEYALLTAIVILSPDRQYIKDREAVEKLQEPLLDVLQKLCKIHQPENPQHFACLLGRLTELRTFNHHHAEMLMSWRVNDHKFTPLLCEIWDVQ", "assay": "qHTS assay for small molecule antagonists of farnesoid X receptor signaling (AID 588526); note: potency is the fitted concentration of half-maximal effect", "method_in_brief": "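Antagonist mode: titrated compounds tested against chenodeoxycholic acid stimulation (normalized to 50 uM CDCA and DMSO) in GeneBLAzer HEK293T cells for 16 h. Beta-lactamase read by CCF4 fluorescence; IC50 from Hill fits.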"}, "[3]": {"biological_target": "Glucocorticoid receptor (Homo sapiens) (UniProt P04150)", "sequence (P04150 whole entry, looked up)": "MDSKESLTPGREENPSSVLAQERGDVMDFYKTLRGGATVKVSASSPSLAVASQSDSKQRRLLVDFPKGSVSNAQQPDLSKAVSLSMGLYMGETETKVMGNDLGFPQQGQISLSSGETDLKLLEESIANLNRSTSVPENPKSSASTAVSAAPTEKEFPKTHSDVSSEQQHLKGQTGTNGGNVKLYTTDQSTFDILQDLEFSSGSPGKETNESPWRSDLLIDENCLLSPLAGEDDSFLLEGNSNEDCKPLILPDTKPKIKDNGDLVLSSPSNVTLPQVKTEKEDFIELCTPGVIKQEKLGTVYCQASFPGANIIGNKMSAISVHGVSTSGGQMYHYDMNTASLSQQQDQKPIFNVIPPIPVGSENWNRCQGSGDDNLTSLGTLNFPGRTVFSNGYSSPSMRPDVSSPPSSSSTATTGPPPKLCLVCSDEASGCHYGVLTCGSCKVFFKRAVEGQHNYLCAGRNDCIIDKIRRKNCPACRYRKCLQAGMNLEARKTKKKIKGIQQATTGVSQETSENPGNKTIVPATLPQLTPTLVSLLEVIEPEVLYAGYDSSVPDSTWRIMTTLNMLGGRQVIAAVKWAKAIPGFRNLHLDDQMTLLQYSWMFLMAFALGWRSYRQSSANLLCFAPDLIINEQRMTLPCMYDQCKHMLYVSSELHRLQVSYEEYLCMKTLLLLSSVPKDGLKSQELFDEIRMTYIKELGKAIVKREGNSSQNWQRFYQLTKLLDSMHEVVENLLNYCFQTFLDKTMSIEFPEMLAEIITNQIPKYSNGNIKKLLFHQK", "assay": "qHTS assay for small molecule agonists of glucocorticoid receptor signaling (AID 588532; active = well fitted curve in the direction sought with a large enough effect in the signal ratio, with a control signal flat; the % refers to the signal ratio;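 note: 100% = dexamethasone at 0.1 µM and 0% = DMSO only wells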)", "conditions": "HeLa MMTV-bla, beta-lactamase ratio, agonist, 18 h; stronger effect = higher value; percent of dexamethasone control, DMSO zero", "method_in_brief": "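HeLa GRE-bla reporter cells; 18 h compound exposure at 37 C; 2 h CCF4 loading at room temperature; fluorescence at 460 and 530 nm; EC50 by Hill equation.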"}, "[4]": {"biological_target": "Peroxisome proliferator-activated receptor gamma (Homo sapiens) (UniProt P37231)", "sequence (P37231 whole entry, looked up)": "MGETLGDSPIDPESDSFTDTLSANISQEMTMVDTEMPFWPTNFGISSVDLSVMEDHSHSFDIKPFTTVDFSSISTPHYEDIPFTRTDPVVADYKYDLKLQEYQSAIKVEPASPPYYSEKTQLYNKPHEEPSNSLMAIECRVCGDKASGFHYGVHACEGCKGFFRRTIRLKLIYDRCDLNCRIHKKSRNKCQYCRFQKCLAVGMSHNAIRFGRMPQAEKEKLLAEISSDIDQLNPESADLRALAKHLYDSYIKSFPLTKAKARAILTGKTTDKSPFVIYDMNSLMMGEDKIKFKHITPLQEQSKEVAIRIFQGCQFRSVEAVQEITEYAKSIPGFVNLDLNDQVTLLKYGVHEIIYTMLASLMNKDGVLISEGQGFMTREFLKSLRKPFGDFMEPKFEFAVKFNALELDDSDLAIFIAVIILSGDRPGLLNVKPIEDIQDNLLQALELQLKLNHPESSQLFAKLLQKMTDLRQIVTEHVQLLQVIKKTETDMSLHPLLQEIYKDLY", "assay": "qHTS assay for small molecule antagonists of peroxisome proliferator-activated receptor gamma signaling (AID 588537; active = well fitted inhibition curve with a large enough effect in the signal ratio, with a control signal flat, not every such curve was filed as active; the % refers to the signal ratio; note: potency is the fitted concentration of half-maximal effect)", "method_in_brief": "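Step one: plate 3000 HEK293 UAS-bla cells per well in medium with 1% stripped serum and hold 6-6.5 h at 37 C. Step two: add compound and 50 nM agonist for 16 h. Step three: CCF4 loading, fluorescence read.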"}, "[5]": {"biological_target": "Vitamin D3 receptor (Homo sapiens) (UniProt P11473)", "sequence (P11473 whole entry, looked up)": "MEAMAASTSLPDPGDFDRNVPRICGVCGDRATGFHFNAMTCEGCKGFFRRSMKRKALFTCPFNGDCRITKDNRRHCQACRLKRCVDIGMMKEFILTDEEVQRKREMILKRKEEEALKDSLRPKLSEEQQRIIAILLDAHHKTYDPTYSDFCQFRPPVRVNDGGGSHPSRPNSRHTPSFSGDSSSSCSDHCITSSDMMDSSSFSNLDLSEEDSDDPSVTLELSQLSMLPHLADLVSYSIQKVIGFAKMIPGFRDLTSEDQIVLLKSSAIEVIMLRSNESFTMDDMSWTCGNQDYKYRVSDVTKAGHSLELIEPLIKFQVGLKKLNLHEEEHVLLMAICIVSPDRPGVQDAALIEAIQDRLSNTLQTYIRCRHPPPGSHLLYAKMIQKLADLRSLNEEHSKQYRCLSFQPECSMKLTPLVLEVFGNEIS", "assay": "qHTS assay for small molecule agonists of vitamin D receptor signaling (AID 588543);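 note: 0% = DMSO basal and 100% = reference agonist control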", "method_in_brief": "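Reporter cells (HEK293T, VDR-UAS-bla) were seeded in medium with 2% charcoal-stripped serum and incubated 5 h, then compounds in concentration series were added for 16 h at 37 °C. Stimulation was scaled between DMSO basal and 50 nM 1α,25-dihydroxyvitamin D3.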"}, "[6]": {"biological_target": "Tumor necrosis factor (Homo sapiens) (UniProt P01375)", "sequence (P01375 whole entry, looked up)": "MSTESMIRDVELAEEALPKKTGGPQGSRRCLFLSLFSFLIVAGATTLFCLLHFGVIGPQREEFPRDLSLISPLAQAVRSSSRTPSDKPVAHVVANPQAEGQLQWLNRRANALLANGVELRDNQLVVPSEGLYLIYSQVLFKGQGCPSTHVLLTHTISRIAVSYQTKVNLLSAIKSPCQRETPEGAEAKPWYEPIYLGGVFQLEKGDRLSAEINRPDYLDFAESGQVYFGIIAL", "assay": "qHTS assay to identify small molecules that stimulate Tumor Necrosis Factor-alpha (TNF-alpha) secretion (AID 651757; active = well fitted curve in the direction sought with a large enough effect in the signal ratio; the % refers to the signal ratio; note: 0% is about no effect)", "method_in_brief": "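THP-1 cells were exposed to compounds for 17 hrs at 37 C, after which secreted TNF-alpha was measured by homogeneous HTRF (TR-FRET) using cryptate- and XL665-labeled anti-TNF-alpha antibodies, read after 3 hr at room temperature.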"}, "[7]": {"biological_target": "Vitamin D3 receptor (Homo sapiens) (UniProt P11473)", "assay": "qHTS assay for small molecule antagonists of vitamin D receptor signaling (AID 588541); note: potency is the fitted concentration of half-maximal effect", "method_in_brief": "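VDR-UAS-bla HEK293T cells in 2% charcoal-stripped FBS were stimulated with 1-alpha,25-dihydroxyvitamin D3 (3 nM final) plus compound for 16 h at 37 C. The beta-lactamase CCF4 readout was normalized to 50 nM agonist and DMSO, and Hill fits gave IC50.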"}, "[8]": {"assay": "qHTS assay for small molecule antagonists of retinoid X receptor alpha signaling (AID 588546; active = well fitted inhibition curve with a large enough effect in the signal ratio, with a control signal flat, not every such curve was filed as active; the % refers to the signal ratio; note: % is set by controls: 0 for no effect and ±100 for the full control effect)", "conditions": "HEK293T RXRa-UAS-bla, beta-lactamase ratio, antagonist mode; measured here: W530 green channel, cytotoxicity proxy", "method_in_brief": "(§1)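 Beta-lactamase reporter inhibition, read as CCF4 fluorescence ratio (ex 405, em 460/530 nm) after 2 h at RT. HEK293T UAS-bla cells, 2500/well, were stimulated with 9-cis-RA at 500 or 100 nM final alongside test compound for 18 h at 37 C.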"}, "[9]": {"biological_target": "Retinoic acid receptor RXR-alpha (Homo sapiens) (UniProt P19793)", "sequence (P19793 whole entry, looked up)": "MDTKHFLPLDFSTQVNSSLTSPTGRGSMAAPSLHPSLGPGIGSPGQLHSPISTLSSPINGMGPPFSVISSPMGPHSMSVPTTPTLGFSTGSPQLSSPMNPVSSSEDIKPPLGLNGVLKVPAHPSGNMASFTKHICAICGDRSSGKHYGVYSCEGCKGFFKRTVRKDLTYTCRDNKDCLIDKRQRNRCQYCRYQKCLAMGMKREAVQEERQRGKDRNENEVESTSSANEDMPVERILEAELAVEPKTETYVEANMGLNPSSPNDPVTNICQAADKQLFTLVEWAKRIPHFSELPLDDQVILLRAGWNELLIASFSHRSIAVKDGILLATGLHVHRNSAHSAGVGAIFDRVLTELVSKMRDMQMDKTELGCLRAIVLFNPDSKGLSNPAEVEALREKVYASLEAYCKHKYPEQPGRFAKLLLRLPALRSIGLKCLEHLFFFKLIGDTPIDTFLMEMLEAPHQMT", "assay": "qHTS assay for small molecule antagonists of retinoid X receptor alpha signaling (AID 588546)", "conditions": "HEK293T RXRa-UAS-bla, beta-lactamase ratio, antagonist mode", "method_in_brief": "as §1"}, "[10]": {"assay": "qHTS assay for small molecule agonists of the antioxidant response element (ARE) signaling pathway (AID 651741; active = well fitted activation curve with a large enough effect in the signal ratio; the % refers to the signal ratio)", "method_in_brief": "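HepG2 ARE-bla cells plated at 2,000 cells/well and incubated 5 h at 37 C/5% CO2 received 23 nL compound in DMSO. After 16 h at 37 C, LiveBLAzer B/G FRET substrate was applied for 2 h at room temperature and fluorescence read.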"}, "[11]": {"assay": "qHTS assay for small molecule activators of the p53 signaling pathway (AID 651743; active = well fitted activation curve with a large enough effect in the signal ratio, not every such curve was filed as active; the % refers to the signal ratio)", "conditions": "HCT-116 p53RE-bla, beta-lactamase FRET ratio, 16 h; activation: stronger effect = higher value", "method_in_brief": "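HCT-116 p53RE-bla, 4,000 cells/well; 5 h settle; cpd/DMSO 16 h, 37 C; LiveBLAzer B/G 2 h RT; fluorescence intensity.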"}, "[12]": {"assay": "qHTS assay for small molecule activators of the nuclear factor-kappa B (NF-kB) signaling pathway (AID 651749; active = well fitted activation curve with a large enough effect in the signal ratio; the % refers to the signal ratio)", "conditions": "NF-kB-bla ME-180 cells, beta-lactamase FRET ratio, 16 h; stronger effect = higher value", "method_in_brief": "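Incubation lasted 16 hr at 37C in 5% CO2 after 23 nL compound addition to ME-180 NF-kB-bla cells. Activation appears as beta-lactamase-mediated FRET loss.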"}, "[13]": {"biological_target": "Glucocorticoid receptor (Homo sapiens) (UniProt P04150)", "assay": "qHTS assay for small molecule antagonists of glucocorticoid receptor signaling (AID 588533; active = well fitted inhibition curve with a large enough effect in the signal ratio, with a control signal flat, not every such curve was filed as active; the % refers to the signal ratio)", "method_in_brief": "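Antagonist-mode qHTS: compound titrations added to GRE-bla HeLa cells, then dexamethasone 2 nM final; 18 h, 37 C. CCF4 FRET fluorescence normalized to dexamethasone and DMSO; IC50 from Hill fit.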"}, "[14]": {"assay": "qHTS assay for small molecule antagonists of peroxisome proliferator-activated receptor delta signaling (AID 588535; active = well fitted inhibition curve with a large enough effect in the signal ratio, with a control signal flat, not every such curve was filed as active; the % refers to the signal ratio)", "conditions": "HEK293T PPARd-UAS-bla, beta-lactamase FRET ratio, 18 h; 460 nm channel", "method_in_brief": "(§2)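 Cells were seeded at 4000 per well in assay medium containing 2% charcoal/dextran FBS and held 5 hrs at 37 C. Compounds were then added for 18 hrs. CCF4 substrate was applied for 2 hrs at room temperature before fluorescence reading.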"}, "[15]": {"biological_target": "Peroxisome proliferator-activated receptor delta (Homo sapiens) (UniProt Q03181)", "sequence (Q03181 whole entry, looked up)": "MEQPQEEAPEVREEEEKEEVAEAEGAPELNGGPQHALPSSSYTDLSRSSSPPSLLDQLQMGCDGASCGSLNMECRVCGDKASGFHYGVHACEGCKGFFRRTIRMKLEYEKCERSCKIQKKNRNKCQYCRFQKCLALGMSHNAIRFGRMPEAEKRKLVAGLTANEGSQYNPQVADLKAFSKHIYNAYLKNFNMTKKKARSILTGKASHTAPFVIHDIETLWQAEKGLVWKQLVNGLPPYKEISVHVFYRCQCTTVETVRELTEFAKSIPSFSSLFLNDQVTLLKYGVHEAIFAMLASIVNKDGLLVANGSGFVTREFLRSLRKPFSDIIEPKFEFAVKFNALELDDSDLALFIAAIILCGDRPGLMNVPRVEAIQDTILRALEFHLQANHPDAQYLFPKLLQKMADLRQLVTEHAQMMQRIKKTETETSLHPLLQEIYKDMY", "assay": "qHTS assay for small molecule antagonists of peroxisome proliferator-activated receptor delta signaling (AID 588535)", "method_in_brief": "as §2"}, "[16]": {"assay": "qHTS assay for small molecule agonists of retinoid X receptor alpha signaling (AID 588544)", "conditions": "HEK293T RXRa-UAS-bla, beta-lactamase reporter, 18 h; 530 nm emission"}, "[17]": {"assay": "qHTS assay to identify small molecules that stimulate interleukin-8 (IL-8) secretion (AID 651758; active = well fitted activation curve with a large enough effect in the signal ratio; the % refers to the signal ratio)", "method_in_brief": "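THP-1 cells (2000/well) exposed to compound 16 h at 37 C; secreted IL-8 then detected by HTRF with cryptate- and XL665-labelled anti-IL-8 antibody pair after 1-3 h at room temperature.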"}, "[18]": {"biological_target": "3',5'-cyclic-AMP phosphodiesterase 4B (Homo sapiens) (UniProt Q07343)", "sequence (Q07343 whole entry, looked up)": "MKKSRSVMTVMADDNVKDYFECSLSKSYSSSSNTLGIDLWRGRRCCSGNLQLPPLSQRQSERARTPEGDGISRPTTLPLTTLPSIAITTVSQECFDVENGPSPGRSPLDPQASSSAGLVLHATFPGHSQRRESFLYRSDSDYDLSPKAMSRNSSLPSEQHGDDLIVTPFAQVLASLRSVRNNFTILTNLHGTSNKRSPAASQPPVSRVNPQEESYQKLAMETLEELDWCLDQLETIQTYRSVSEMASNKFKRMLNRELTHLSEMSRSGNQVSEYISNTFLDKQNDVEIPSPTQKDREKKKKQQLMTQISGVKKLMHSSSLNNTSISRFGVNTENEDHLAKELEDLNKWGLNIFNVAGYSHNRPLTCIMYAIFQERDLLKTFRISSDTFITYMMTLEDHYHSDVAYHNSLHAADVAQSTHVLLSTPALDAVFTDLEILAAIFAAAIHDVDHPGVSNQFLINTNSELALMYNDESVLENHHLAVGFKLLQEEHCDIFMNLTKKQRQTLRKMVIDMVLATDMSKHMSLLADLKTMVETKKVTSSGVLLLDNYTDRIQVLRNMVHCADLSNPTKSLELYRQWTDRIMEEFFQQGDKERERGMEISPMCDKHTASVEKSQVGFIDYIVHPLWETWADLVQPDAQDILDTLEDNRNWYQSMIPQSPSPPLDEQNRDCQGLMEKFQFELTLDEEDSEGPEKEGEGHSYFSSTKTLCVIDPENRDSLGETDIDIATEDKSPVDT", "assay": "qHTS Assay for Inhibitors of PDE-IV (AID 607; active = well fitted activation curve with a large enough effect in the main read-out, with a control signal flat, not every such curve was filed as active)", "method_in_brief": "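The readout is membrane depolarisation from a cAMP-sensing CNG channel, detected with a potential dye at ex 535/em 590. Cells were HEK293-derived (endogenous PDE-IV) at 1000 cells/well, titrated up to 22.9 uM final.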"}},
  "note": "Several values for one entry are separate records, joined by “and”; a condition that tells them apart may be missing. Equal entries are not always repeated. Records with an inconclusive call do not appear. Activity calls are given as the source filed them. Unless noted, calls come from the whole dose curve.",
  "data": [
    {"smiles": "Cc1cc(O)c(C(C)(C)C)cc1Sc1cc(C(C)(C)C)c(O)cc1C", "values": [
      {"measurement": "outcome", "setting": "[1]", "value": "inactive"},
      {"measurement": "Potency", "setting": "[2]", "value": "22.4 µM (active)"},
      {"measurement": "activation", "setting": "[3]", "value": "26% (inactive)"},
      {"measurement": "Potency", "setting": "[4]", "value": "39.8 µM (active) and 25.1 µM (active)"},
      {"measurement": "outcome", "setting": "[5]", "value": "inactive"},
      {"measurement": "outcome", "setting": "[6]", "value": "inactive"}
    ]},
    {"smiles": "O=C1OC(O)C(C(Cl)Cl)=C1Cl", "note": "(stereo not given)", "values": [
      {"measurement": "activation", "setting": "[3]", "value": "-17.9% (inactive)"},
      {"measurement": "Potency", "setting": "[7]", "value": "44.7 µM (active)"},
      {"measurement": "outcome", "setting": "[5]", "value": "inactive"},
      {"measurement": "max response", "setting": "[8]", "value": -8.4, "unit": "%"},
      {"measurement": "max response", "setting": "[9]", "value": "-25.5% (inactive)"},
      {"measurement": "Potency", "setting": "[10]", "value": "29.8 µM (active)"},
      {"measurement": "activation", "setting": "[11]", "value": "-1.76% (inactive)"},
      {"measurement": "activation", "setting": "[12]", "value": "-0.496% (inactive)"}
    ]},
    {"smiles": "O=C=Nc1ccc(Cc2ccc(N=C=O)cc2)cc1", "values": [
      {"measurement": "Potency", "setting": "[2]", "value": "inactive"},
      {"measurement": "activation", "setting": "[3]", "value": "5.29% (inactive) and -5.07% (inactive)"},
      {"measurement": "Potency", "setting": "[13]", "value": "inactive"},
      {"measurement": "max response", "setting": "[14]", "value": "-20% and 23.7%"},
      {"measurement": "outcome", "setting": "[15]", "value": "inactive"},
      {"measurement": "Potency", "setting": "[7]", "value": "inactive"},
      {"measurement": "outcome", "setting": "[5]", "value": "inactive"},
      {"measurement": "max response", "setting": "[16]", "value": "-1.3% and -4.07%"},
      {"measurement": "max response", "setting": "[8]", "value": "-3.54% and -5.83%"},
      {"measurement": "max response", "setting": "[9]", "value": "9.21% (inactive) and 0.991% (inactive)"},
      {"measurement": "Potency", "setting": "[10]", "value": "inactive"},
      {"measurement": "activation", "setting": "[11]", "value": "6.25% (inactive) and 1.32% (inactive)"},
      {"measurement": "activation", "setting": "[12]", "value": "0.0924% (inactive)"},
      {"measurement": "outcome", "setting": "[6]", "value": "inactive"},
      {"measurement": "outcome", "setting": "[17]", "value": "inactive"}
    ]},
    {"smiles": "CC(=O)Nc1ccc(C(=O)CCl)cc1", "values": [
      {"measurement": "activation", "setting": "[3]", "value": "-4.98% (inactive) and -25.5% (inactive)"},
      {"measurement": "Potency", "setting": "[13]", "value": "39.8 µM (active)"},
      {"measurement": "Potency", "setting": "[7]", "value": "25.1 µM (active)"},
      {"measurement": "Potency", "setting": "[11]", "value": "31.6 µM (active)"},
      {"measurement": "activation", "setting": "[12]", "value": "-3.62% (inactive)"}
    ]},
    {"smiles": "Nc1ccc2cc3ccccc3cc2c1", "values": [
      {"measurement": "Potency", "setting": "[10]", "value": "2.37 µM (active)"}
    ]},
    {"smiles": "c1cc(OCC2CO2)cc(OCC2CO2)c1", "note": "(stereo not given)", "values": [
      {"measurement": "outcome", "setting": "[1]", "value": "inactive"},
      {"measurement": "activation", "setting": "[3]", "value": "4.18% (inactive) and -8.77% (inactive)"},
      {"measurement": "outcome", "setting": "[5]", "value": "inactive"},
      {"measurement": "outcome", "setting": "[6]", "value": "inactive"}
    ]},
    {"smiles": "C=C(C)c1ccccc1", "values": [
      {"measurement": "Potency", "setting": "[2]", "value": "inactive"},
      {"measurement": "Potency", "setting": "[7]", "value": "inactive"},
      {"measurement": "outcome", "setting": "[5]", "value": "inactive"},
      {"measurement": "max response", "setting": "[16]", "value": -11, "unit": "%"},
      {"measurement": "max response", "setting": "[8]", "value": -0.247, "unit": "%"},
      {"measurement": "max response", "setting": "[9]", "value": "-3.16% (inactive)"},
      {"measurement": "activation", "setting": "[11]", "value": "-1.34% (inactive)"},
      {"measurement": "activation", "setting": "[12]", "value": "1.11% (inactive)"},
      {"measurement": "outcome", "setting": "[6]", "value": "inactive"},
      {"measurement": "outcome", "setting": "[17]", "value": "inactive"}
    ]},
    {"smiles": "CC[C@]1(O)C[C@H]2CN(CCc3c([nH]c4ccccc34)[C@](C(=O)OC)(c3cc4c(cc3OC)N(C)[C@@H]3[C@](O)(C(=O)OC)[C@H](OC(C)=O)[C@]5(CC)C=CCN6CC[C@]43[C@@H]65)C2)C1", "values": [
      {"measurement": "Potency", "setting": "[18]", "value": "inactive"}
    ]}
  ]
}
